Source: PubChem
Shown are actives, neighbours in structure and some others; about 5.7% of the full set was active somewhere.
rCAG binder = binders of r(CAG) RNA repeats, primary screen, biochemical, fluorescence | r(CAG) RNA repeat, TO-PRO-1 dye displacement fluorescence | inhibition, % at 3 µM | 370,000 tested, 1.3% active | AID 651821, 2012;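 active means inhibition above the plate cutoff, the mean of all test compounds on that plate plus 3 SD, cut at about 35% in these data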;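 further: 0% = DMSO alone and 100% = 100 µM mitoxantrone as full dye displacement; higher means more dye released from RNA so lower well fluorescence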
FAS TE block = FAS thioesterase domain inhibitors, primary screen, biochemical, fluorescence intensity, uHTS. inhibition, % at 15 µM. recombinant FAS-TE, OMFH fluorogenic substrate, fluorescence endpoint. 360,000 tested, 0.67% active. Fatty acid synthase (Homo sapiens), P49327;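 active means compounds whose normalised, plate-corrected inhibition of enzyme fluorescence in the single-dose primary screen is 50% or more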;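 further: 0% = DMSO with enzyme and 100% = substrate without enzyme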
MPTP block = mitochondrial permeability transition pore inhibitors, primary screen, biochemical, isolated mouse mitochondria, absorbance; Ca2+ swelling absorbance, 30 min; inhibition, % at 10 µM; 360,000 tested, 1.4% active; AID 602449, 2012;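 active means inhibition of 50% or more, scaled per plate between neutral and stimulator controls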;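 further: 0% = DMSO wells given calcium and 100% = 1 mM EGTA wells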
GRIN3A LBD mod = binders of NR3A ligand-binding domain, primary screen, biophysical, differential scanning fluorimetry, uHTS; AID 1259313, 2017; NR3A LBD differential scanning fluorimetry, Tm shift; 0% = protein alone, 100% = glycine-bound protein; Tm shift relative to glycine control, % at 25 µM; 340,000 tested, 2.5% active; Glutamate receptor ionotropic, NMDA 3A (GRIN3A) ligand-binding domain;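 active means melting temperature shift of at least 10% of the positive control shift, at one fixed dose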
Myeloid diff MLP = induction of myeloid progenitor differentiation, primary screen, cell-based, flow cytometry, MLPCN library; AID 624256, 2012; ER-HoxA9 myeloid progenitors, lysozyme-GFP differentiation; 360,000 tested, 1% active; calls only at 10 µM;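 active means normalized GFP-positive differentiation at or above the plate's own cutoff, the solvent-only control mean plus 3 SD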;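 further: cells exposed to compound for four days before flow analysis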
rCAG bind conf = small molecules binding CAG repeat RNA – biochemical, fluorescence, confirmation; inhibition, % at 3 µM; shares compounds with rCAG binder; r(CAG) RNA repeat, TO-PRO-1 dye displacement fluorescence; 4,300 tested, 70% active;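 active means inhibition above a per-plate cutoff, the mean inhibition of sample wells plus 3 SD, cut at about 35% in these data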;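 further: loss of TO-PRO-1 fluorescence as compound displaces dye from 1x1 AA loop RNA; 0% = DMSO only wells and 100% = 100 µM mitoxantrone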
DNA CAG counter = displacement of TO-PRO-1 from CAG DNA duplex, counter-screen for rCAG RNA repeat binder project, biochemical, fluorescence, TO-PRO-1 dye, d(CAG) DNA oligo; shares compounds with rCAG binder; d(CAG) DNA oligo TO-PRO-1 dye displacement; inhibition, % at 3 µM; 4,300 tested, 94% active; AID 652068, 2013;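 active means inhibition above its plate's cutoff, the mean test-well inhibition plus 3 SD, cut at about 4.8% in these data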;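 further: 0% = DNA dye mix with DMSO and 100% = 100 µM mitoxantrone; hits displace the dye from DNA and so lower well fluorescence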
Active calls of the source: *; i = inactive; · = not tested or not shown; + = active, no number.

SMILES	rCAG binder	FAS TE block	MPTP block	GRIN3A LBD mod	Myeloid diff MLP	rCAG bind conf	DNA CAG counter
O=S(=O)(Nc1nc(CN2CCOCC2)nc2sc3c(c12)CCCC3)c1cc(F)ccc1F	50*	2	1	-1	i	38*	9.6*
Cc1cc(NS(=O)(=O)c2ccc(Nc3nc(-c4ccc(O)cc4)cs3)cc2)no1	52*	1	0	4	i	33	9.7*
CC(=O)Nc1ccc(NC(=O)C(C)Oc2ccc(Cl)cc2Cl)cc1 (configuration not stated)	-3	-3	1	-2	i	·	·
COc1cc(/C=C2\SC(=O)N(c3cccc(Cl)c3)C2=O)cc([N+](=O)[O-])c1O	37*	35	0	1	i	85*	44*
Cc1cccc(N(CC(=O)NC(C)(C)C)C(=O)CS(=O)CC(=O)Nc2ccc3c(c2)OCO3)c1 (configuration not stated)	-3	-8	-1	1	i	·	·
COC(=O)[C@]12C[C@H](CC(=O)NCc3cccc4ccccc34)C(=O)N(CCC3=CCCCC3)C1=C[C@H](C1CCCC1)O[C@@H]2C	5	·	·	·	·	·	·
CC(C)(C)c1ccc(S(=O)(=O)NCC2CCN(C(=O)C(=O)c3cccs3)CC2)cc1	3	·	·	·	·	·	·
COc1ccc(N(CC(=O)Nc2ccccc2C(=O)O)S(=O)(=O)c2ccc(C)c([N+](=O)[O-])c2)cc1	72*	8	1	-16	i	54*	17*
O=C(O)COc1ccccc1/C=N/Nc1ccc(S(=O)(=O)N2CCOCC2)cc1[N+](=O)[O-]	52*	24	-4	1	i	39*	9.3*
O=C1NC[C@H](CCCCN2C[C@H](Cc3ccccc3)N(CCC3CCCCC3)C(=O)C2=O)N(Cc2ccccc2)C1=O	5	5	-2	·	i	·	·
COc1cc2c(cc1OC)C(c1ccccc1)N(Cc1ccc(S(=O)(=O)NC(=O)c3ccco3)cc1)CC2 (configuration not stated)	40*	-5	0	·	i	39*	11*
CCCCC[C@@H]1C=C(C(=O)O)[C@H](c2ccc(F)cc2)N1S(=O)(=O)c1ccc(C)cc1	59*	-5	3	1	i	45*	14*
O=C(NS(=O)(=O)c1ccc2ccc(S(=O)(=O)NCCSc3ccccc3)cc2c1)c1cccc2ccccc12	88*	14	-2	·	i	88*	65*
CCOC(=O)N1CCC(N2C(=O)c3ccc(C(=O)O)cc3C2=O)CC1	3	-8	-3	5	i	·	·
Nc1cccc2[nH]c(C(F)(F)F)nc12	70*	1	7	4	i	61*	33*
CCOC(=O)N1CCN(C(=O)CNC(=O)c2nn(-c3ccc(OC)c(Cl)c3)c(=O)c3ccccc23)CC1	39*	0	0	-1	i	4	4
O=C(NC(=S)NNC(=O)c1cc2ccccc2cc1O)c1ccco1	67*	10	2	11*	i	53*	17*
O=C(Nc1nc(-c2ccccc2)cs1)c1cccs1	4	15	-4	1	i	·	·
CCCCc1ccc(S(=O)(=O)NC(=O)C2(C)CCN2C(=O)CCc2cccs2)cc1 (configuration not stated)	44*	-7	0	·	i	36*	9.9*
COc1ccc(C(=O)CNc2ccc(C)cc2C)cc1	0	22	2	-1	i	·	·
COc1ccc(N(CC(=O)Nc2cccc(C(F)(F)F)c2)S(=O)(=O)c2c(C)[nH]c(=O)[nH]c2=O)cc1	37*	-5	2	-6	i	33	8.3*
CN(C)/C=C(/C#N)C(=O)c1cccc(Oc2ccc(C(C)(C)C)cc2)c1	50*	9	10	-14	i	20	6.1*
